In ChEMBL document CHEMBL1157539, “Thousands of chemical starting points for antimalarial lead identification” (Nature, 2010):

Key:
Type in all cases: functional
Plasmodium falciparum [1] = experiment: GSK_TCMDC: Inhibition of Plasmodium falciparum 3D7 in whole red blood cells, using parasite LDH activity as an index of growth. Test compounds present at 2uM
Plasmodium falciparum [2] = experiment: GSK_TCMDC: Inhibition of Plasmodium falciparum Dd2 in whole red blood cells, using parasite LDH activity as an index of growth. Test compounds present at 2uM
HepG2 = experiment: GSK_TCMDC: Percent inhibition of human HepG2 cell line. Test compounds present at 10uM.

SMILES | Inhibition (Plasmodium falciparum [1]) [%] | Inhibition (Plasmodium falciparum [2]) [%] | Inhibition (HepG2) [%]
CC1(C)CCC(C)(C)c2c1ccc(C1CCN(CCCCNC(=O)c3ccc(-c4ccc(C#N)cc4)cc3)CC1)c2OCC(N)=O | 100 | 100 | 99
COc1ccc(-c2nonc2NC(=O)c2cccc(Cl)c2)cc1OC | 98 | 63 | 41
COc1cc(C=CC(=O)N2CCN(Cc3cccc(C)c3)CC2)ccc1OCc1c(C)noc1C | 86 | 95 | 8
O=C(Nc1cccc(CN2CCCN(Cc3ncc[nH]3)CC2)c1)c1ccc(-c2ccccc2)cc1.O=C(O)C(F)(F)F | 100 | 56 | 23
Cn1nc(-c2cccc(CNCCc3cccs3)c2)c2cnc(NC3CCCC3)nc21 | 97 | 0 | 8
COc1ccc2c(=O)c3ccc(OC)cc3[nH]c2c1 | 93 | 75 | 12
COc1ccc2nccc([C@@H](O)CN3CCC(NCc4ccc5c(c4)NC(=O)CS5)CC3)c2n1.O=C(O)C(=O)O | 100 | 34 | 1
O=S(=O)(Nc1cccc(CCN2CCC(N3CCCCC3)CC2)c1)c1ccccc1C(F)(F)F | 82 | 32 | 21
COc1cc(F)c2ncc(Cl)c(CCN3CCC(NCc4ccc5c(c4)NC(=O)CS5)CC3)c2c1.Cl | 100 | 85 | 27
O=C(NCCCCN1CCC(c2ccc3c(c2OCc2ccccn2)CCCC3)CC1)c1ccc(NC(=O)c2ccc(Cl)cc2)cc1 | 100 | 70 | 31
COc1ccc2cc(-c3nc(-c4c(Cl)cccc4Cl)[nH]c3-c3ccnc(NCCCN4CCCCC4C)c3)ccc2c1.O=C(O)C(F)(F)F (stereo not given) | 94 | 86 | 19
CCCCCCCN1CC[C@@H](CCCc2ccnc3ccc(OCC4CCCNC4)cc23)[C@@H](CC)C1.Cl (stereo not given in full) | 98 | 100 | 99
N#CCCN1CCN(Cc2cccc(-c3ccc(-c4nc5cc(C(F)(F)F)ccc5[nH]4)cc3)c2)CC1.O=C(O)C(F)(F)F | 100 | 63 | 23
O=C(Nc1ccc(N2CCN(Cc3c[nH]c4cc(F)ccc34)CC2)cc1)c1ccccc1-c1ccc(C(F)(F)F)cc1 | 85 | 7 | 20
O=C1C[C@@H]([S+]([O-])Cc2nccs2)N1CCOCCCCCCc1ccc(Cl)cc1 (stereo not given in full) | 91 | 0 | 0
Fc1cc(Cl)ccc1Nc1ccnc2cc(-c3ccc(CN4CCOCC4)o3)ccc12 | 99 | 98 | 33
Cc1noc(NC(=O)c2sc3ccccc3c2O)c1C | 90 | 50 | 0
COc1cccc(CNC(=O)NC2CCN(c3ccnc(Nc4cc(OC)c(OC)c(OC)c4)n3)C2)c1 (stereo not given) | 93 | 84 | 15
COc1ccc2ncc(F)c(CCN3CCC(NCc4cc(Br)c5c(c4)OCCO5)CC3)c2n1.Cl | 100 | 94 | 26
Cl.Nc1ccnc2ccc(NC(=O)CCCCCc3ccccc3)cc12 | 96 | 30 | 47

SMILES | Inhibition (Plasmodium falciparum [1]) [%] | Inhibition (Plasmodium falciparum [2]) [%] | Inhibition (HepG2) [%]
Cc1ccc(C2(C)CN(CCCOc3cccc(-c4ccc(C(=O)NC(C)C)cc4)c3)CCO2)cc1 (stereo not given) | 93 | 89 | 15
CN(C)CCCNCCS(=O)(=O)c1cccc(Nc2ccc(-c3cccc(N(C)C)c3)cn2)c1 | 98 | 0 | 19
CCN(CCCN1CCCCC1)c1cc(C)nc(Nc2cc(Cl)cc(Cl)c2)n1.O=C(O)C(F)(F)F | 100 | 99 | 34
Cc1cc(=NN=Cc2ccc(Cl)cc2)c2ccccc2[nH]1 | 100 | 87 | 5
CCC(C)(C)c1ccc(OCC(O)CN2CCCCC2)c(C(C)(C)CC)c1 (stereo not given) | 91 | 26 | 14
CC(C)(C)c1ccc(CN2CCC(NC(=O)c3ccc(-c4ccccc4F)s3)CC2)cc1.O=C(O)C(F)(F)F | 85 | 37 | 36
Cc1cc(-c2ccc(NC(=O)c3coc4ccc(N5CC(C)N(C)C(C)C5)cc34)cc2C)cc(C)n1.Cl (stereo not given) | 94 | 62 | 13
COc1ccc(C2SCC(=O)N2CCc2ccc(OC)c(OC)c2)cc1 (stereo not given) | 96 | 2 | 19
N.Nc1nc2c(ncn2COC2COP(=O)(O)OC2)c(=O)[nH]1 (stereo not given) | 81 | 54 | 7
COC(=O)C(C)NCC(=O)c1ccccc1.Cl (stereo not given) | 97 | 23 | 5
COCCOc1cc(C)c(C2CCN(CCCCNC(=O)c3ccc(NC(=O)c4ccc(Cl)cc4)cc3)CC2)cc1C | 88 | 30 | 15
Cc1cccc2nc(-c3ccc(-c4cccc(NC(=O)Nc5ccc6c(c5)OCO6)c4)cc3)[nH]c12 | 100 | 39 | 28
O=C(NCC1CCC(C(=O)NCc2cccc(C(F)(F)F)c2)CC1)c1ccc(O)c(-c2ccc(Cl)c(Cl)c2)c1 (stereo not given) | 98 | 41 | 5
CNCCNCc1cccc(-c2ccc(-c3nc4cccc(C)c4[nH]3)cc2)c1.O=C(O)C(F)(F)F | 98 | 21 | 17
COc1ccc(-c2ccc(CNCc3ccc(F)cc3)cc2)cc1S(=O)(=O)NCCN1CCCC1.O=C(O)C(F)(F)F | 98 | 33 | 24
O=[N+]([O-])c1ccc2ncnc(Nc3ccc(F)c(Cl)c3)c2c1 | 100 | 65 | 0
COc1ccc(C(=O)Nc2ccc(-c3nc4cc(C)ccc4[nH]3)cc2)cc1OC | 100 | 38 | 70
CCCCCCNC(=O)c1nn(CCN2CCC(N3CCCC3)CC2)cc1-c1ccc(Cl)c(Cl)c1 | 100 | 33 | 31
Clc1cccc(CNC2CCN(CC3CCCCC3)CC2)c1.O=C(O)C(F)(F)F | 97 | 24 | 4
CC(C)CN(c1nc(C(=O)NNC(=O)[C@H](CC2CC2)NC(=O)c2cc3cc(OCCN4CCCCC4)ccc3o2)cs1)C1CC1 | 97 | 98 | 2

SMILES | Inhibition (Plasmodium falciparum [1]) [%] | Inhibition (Plasmodium falciparum [2]) [%] | Inhibition (HepG2) [%]
CN1CCCN(Cc2cccc(-c3ccc(NC(=O)c4cccc(C#N)c4)cc3)c2)CC1.O=C(O)C(F)(F)F | 100 | 96 | 27
CS(=O)(=O)O.O=[N+]([O-])c1ccc(CNCCCCCCNCc2ccc([N+](=O)[O-])c3ccccc23)c2ccccc12 | 100 | 98 | 88
CN(C(=O)c1snnc1-c1ccccc1)C1CCN(CCCCCNC(=O)/C=C/c2ccc(Cl)c(Cl)c2)CC1 | 96 | 58 | 44
COc1ccc(-c2cnc(N)c(-c3nc4cc(Br)ccc4[nH]3)c2)cc1.O=C(O)C(F)(F)F | 100 | 3 | 42
Cc1cccc2nc(-c3cccc(-c4ccc(CN5CCC(C(N)=O)CC5)cc4)c3)[nH]c12.O=C(O)C(F)(F)F | 89 | 9 | 0
COc1ccc2[nH]ccc(=NN=CC=Cc3ccccc3)c2c1 | 100 | 99 | 11
Cc1cccc2nc(-c3ccc(-c4ccc(CN5CCCCC5)cc4)cc3)[nH]c12.O=C(O)C(F)(F)F | 100 | 99 | 27
Cc1c(F)cc(C(=O)NC2CC2)cc1-c1ccc2c(c1)c(C)nn2S(=O)(=O)c1cccs1 | 91 | 92 | 34
CN(C)Cc1cccc(-c2ccc(Nc3nccc(NCC(O)c4ccccc4)n3)cc2)c1 (stereo not given) | 100 | 77 | 75
COc1ccccc1Cn1ccnc1SCC(=O)Nc1cc(C(F)(F)F)ccc1Cl | 96 | 97 | 12
O=C(NCCN1CCCC1)c1cccc(Nc2nccc(Nc3ccc(Oc4ccccc4)cc3)n2)c1 | 100 | 18 | 33
CS(=O)(=O)CCNC(=O)c1ccc(-c2cc3c(Nc4ccc5c(cnn5Cc5ccccc5)c4)ncnc3cn2)o1.Cl | 97 | 46 | 6
O=C(/C=C/c1ccc(Cl)c(Cl)c1)N1CCC(CCN2CCC(c3c[nH]c4cc5c(cc34)OCO5)CC2)CC1 | 99 | 65 | 46
COc1ccc2ncn(-c3ccc(C(N)=O)c(OCc4ccccc4C(F)(F)F)c3)c2c1 | 98 | 100 | 18
CC(C)C(=O)NC(c1ccc(Cl)cc1)c1ccc2cccnc2c1O (stereo not given) | 91 | 70 | 53
Cc1noc(C)c1-c1cccc(CNCc2cccc(-c3ccc(-c4nc5cccc(C)c5[nH]4)s3)c2)c1.O=C(O)C(F)(F)F | 100 | 75 | 22
CCn1c(-c2nonc2N)nc2cnc(Oc3cccc(NC(=O)c4ccc(OCCCN5CCCCC5)cc4)c3)cc21 | 90 | 12 | 38
CS(=O)(=O)c1ccc(Nc2ncc(-c3ccc(S(C)(=O)=O)cc3)c(OCC(F)(F)F)n2)cc1 | 97 | 98 | 0
O=C(O)C(F)(F)F.O=[N+]([O-])c1cccc(CNCC2CCN(CC3CCCCC3)CC2)c1 | 90 | 14 | 11
OC(CNc1ccnc(Nc2cccc(Cl)c2)n1)c1ccccc1C(F)(F)F (stereo not given) | 95 | 36 | 40
